JMJD2A Tudor: qHTS Assay for Inhibitors of JMJD2A-Tudor Domain | AID 504339, 2011 | 390,000 tested, 4.4% active | AlphaScreen JMJD2A-Tudor / H3K4me3 peptide binding | Potency, µM (titrated, usually from 114 µM), for the others: at the highest dose activity change, negative = inhibition, hits mostly inhibitors; note: potency is the fitted concentration of half-maximal effect; % is set by controls: 0 for no effect and ±100 for the full control effect; nearly all actives have a fitted effect of over 50% in size
HP1b binding inh: HTS for Inhibitors of HP1-beta Chromodomain Interactions with Methylated Histone Tails | 390,000 tested, 0.56% active | Chromobox protein homolog 1 (Homo sapiens), P83916 | AlphaScreen HP1-beta / biotin-H3K9me3 peptide binding | AID 540317, 2011 | Potency, µM (titrated, usually from 114 µM), inactives show top-dose activity change, negative = inhibition, actives largely listed as inhibitors; note: potency is the fitted concentration of half-maximal effect; nearly all actives have a fitted effect of over 70% in size
Target sequence (P83916 whole entry, looked up): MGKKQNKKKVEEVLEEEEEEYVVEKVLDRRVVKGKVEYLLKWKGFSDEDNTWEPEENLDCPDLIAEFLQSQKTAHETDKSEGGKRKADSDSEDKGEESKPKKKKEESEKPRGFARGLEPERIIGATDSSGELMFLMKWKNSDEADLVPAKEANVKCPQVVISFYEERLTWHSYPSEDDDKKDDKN
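HP1-beta protein (50 nM final) preincubated 30 min at room temperature with biotinylated H3(1-18)K9me3 peptide (50 nM) in PBS pH 7.4, 0.01% Tween-20, then compound added for 30 min. AlphaScreen streptavidin donor/nickel chelate acceptor beads (10 ug/mL final), 30 min dark, luminescence read.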
Six1-Eya2 inh: qHTS Assay for Inhibitors of the Six1/Eya2 Interaction; Homeobox protein SIX1 (Homo sapiens) + Protein phosphatase EYA2 (Homo sapiens), …; AlphaScreen GST-Six1/His-Eya2 binding, biochemical; hits give low values; activity change, % (concentration not given with the values); 360,000 tested, 0.56% active; AID 651725, 2012; in the data active = activity change below about -65%; inconclusive = mostly about -30% to -63%; note: % is set by controls: 0 for no effect and ±100 for the full control effect
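AlphaScreen with GST-Six1 and His-Eya2 (5X mix: 250 nM and 500 nM), glutathione donor and nickel acceptor beads; buffer 50 mM Tris pH 8.0, 300 mM NaCl, 1 mM TCEP; 1 h at 37 C in the dark.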
G9a inh: qHTS Assay for Inhibitors of Histone Lysine Methyltransferase G9a | G9a H3K9 monomethylation, AlphaScreen, 2 h | Potency, µM (highest dose often 102 µM), without a hit: top-dose activity, negative = inhibition, usual class: inhibitors | 350,000 tested, 8.8% active; note: potency is the fitted concentration of half-maximal effect; % is set by controls: 0 for no effect and ±100 for the full control effect; nearly all actives have a fitted effect of over 75% in size
Target sequence (Q96KQ7 913-1193 limits assumed): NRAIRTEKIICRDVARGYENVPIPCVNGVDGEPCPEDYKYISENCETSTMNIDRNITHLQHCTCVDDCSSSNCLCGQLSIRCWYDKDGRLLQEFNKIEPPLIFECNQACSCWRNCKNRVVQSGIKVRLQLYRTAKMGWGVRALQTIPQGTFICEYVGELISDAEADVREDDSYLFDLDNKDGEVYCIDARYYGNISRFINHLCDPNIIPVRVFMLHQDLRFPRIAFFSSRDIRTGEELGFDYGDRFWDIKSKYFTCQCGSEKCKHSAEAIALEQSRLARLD
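G9a (20 nM) was preincubated 15 min with compound, then reacted 2 h at room temperature with 500 nM biotin-H3K9 peptide and 20 µM SAM. Monomethyl-H3K9 detected by AlphaScreen using anti-H3K9me1 antibody.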
CtBP-E1A inh: qHTS Assay for Inhibitors of the CtBP/E1A Interaction; 340,000 tested, 0.49% active; activity change, % (test concentration not listed); AlphaScreen GST-E1A/His-CtBP binding, 1536-well; hits give low values; in the data active = activity change below about -65%; inconclusive = mostly about -30% to -63%; note: % is set by controls: 0 for no effect and ±100 for the full control effect
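AlphaScreen with 125 nM GST-E1A and 125 nM His-CtBP (5X stocks) in Tris pH 8.0, 300 mM NaCl, BSA, Tween 20, TCEP. Compounds preincubated 2 h at 37 deg C, then glutathione donor/nickel acceptor beads added for 1 h at 37 deg C in dark.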
BAZ2B inh: qHTS Assay for Inhibitors of BAZ2B. AlphaScreen BAZ2B-H3K14Ac peptide displacement. Potency, µM (doses to about 114 µM), without a hit: at the top dose activity change, negative = inhibition, hits mostly inhibitors. Bromodomain adjacent to zinc finger domain protein 2B (Homo sapiens), Q9UIF8. 360,000 tested, 4.4% active; note: potency is the fitted concentration of half-maximal effect; % is set by controls: 0 for no effect and ±100 for the full control effect; nearly all actives have a fitted effect of over 60% in size
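AlphaScreen displacement: compounds (up to 110uM) incubated 30 min at room temperature with a preformed 50 nM BAZ2B/50 nM biotinylated H3K14Ac peptide complex in PBS pH 7.4 with Tween-20. Donor and acceptor beads at 10 ug/mL final added, 20 min light-protected before reading.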
An asterisk follows results filed as active; ? = inconclusive; . = no result given; [ ] = remark or other dose. Only some compounds are listed: those with a hit (about 10% of all), similar ones and a draw of the others. Unless noted, calls come from the whole dose curve; as a rule, active = well fitted inhibition curve with a large enough effect; inconclusive = small, poorly fitted or top-dose-only effect; inactive = no such curve, though single readings can be large or run the other way.

SMILES	JMJD2A Tudor	HP1b binding inh	Six1-Eya2 inh	G9a inh	CtBP-E1A inh	BAZ2B inh
C=CCSc1nccc(=O)[nH]1	50µM*	22%	?	18%[59 µM]	10	6%
CN1CCN(S(=O)(=O)c2cccc([N+](=O)[O-])c2)CC1	-10%	16%	1	.	14	.
CCCCC(=O)NC(c1cccs1)c1cc(Cl)c2cccnc2c1O (stereo not drawn)	-12%	49%	?	?	.	2%
CC(=O)c1cc(NC(=O)c2ccccc2)c(=O)oc1C	-33%	?	-4	32µM*	-18	-21%
C=CCc1cc(OC)ccc1OCCOCCN1CCc2ccccc2C1	0.89µM*	?	-10	11µM*	-5	56µM*
CCOC(=O)c1ccc(NC(=O)c2nc[nH]c2C(=O)NC[C@@H](C)O)cc1	.	.	-3	.	-4	.
S=c1nc[nH]c2c1cnn2-c1ccccc1	-10%	40%	-1	.	.	-2%
CCCCN1C(Nc2ccccc2)=NC[C@@H]1C	-9%	32%	3	18%[2.33 µM]	7	-3%
CS(=O)(=O)N1CCc2ccc(NC(=O)C3CCCO3)cc2C1 (stereo not drawn)	-12%	52%	-3	79µM*	2	-10%
CCOCCc1nn2c(=O)cc(COC(=O)COc3ccccc3Cl)nc2s1	1%	44%	.	2%[59 µM]	.	-1%
O=C(CN1C(=O)/C(=C/c2ccccc2)SC1=S)Nc1ncc(Cc2ccccc2)s1	-26%	-20%	?	50µM*	-22	-34%
O=C(O)c1cc(-c2cccs2)nn1-c1ccc(F)cc1	-13%	39%	-1	45µM*	5	?
C=CCN(C(=O)CCS(=O)(=O)c1cccc2nsnc12)c1ccccc1	-23%	3%	2	45µM*	-8	-4%
O=C(CN1C(=O)COc2ccc(S(=O)(=O)NC3CCCC3)cc21)Nc1ccc(Cl)cc1F	?	3%	.	-8%[59 µM]	.	-4%
CCC1=C/C(=C/N(C)c2ccccc2)C(=O)S1	?	?	-5	25µM*	-9	-8%
CCCS(=O)(=O)c1c(S(=O)(=O)CCC)c2c(N)cccn2c1C(=O)c1ccc(Br)cc1	?	-6%	-19	11µM*	-21	-39%
COc1ccccc1NC(=O)Cn1c(=O)n(Cc2nc(C)no2)c(=O)c2cc3c(cc21)OCO3	-6%	14%	.	-29%[59 µM]	.	-7%
COc1ccccc1N1CCN(c2nc(N)c(C#N)c(CC#N)c2C#N)CC1	?	18%	-1	50µM*	-6	-34%
NC(=O)c1c(NC(=O)CN2CCCC2)sc2c1CCCC2	18µM*	-1%	-7	30%[12.7 µM]	-8	0%
CCCCNS(=O)(=O)c1ccc2nc(SCC(=O)Nc3sccc3C#N)[nH]c2c1	-18%	12%	?	71µM*	?	9%
c1cc2c(cc1CNc1ccc(N3CCOCC3)cc1)OCO2	50µM*	?	.	.	.	.
CC1CC(CC(=O)Nc2nc(-c3ccccc3)cs2)C(=O)O1 (stereo not drawn)	-6%	19%	1	-8%	.	-14%
CC(=O)N/C(=C\c1ccc(C)o1)C(=O)NCc1ccccc1	-28%	43%	-5	71µM*	-4	-2%
CCC(CC)C(=O)Nc1ccc2nc(SCC(=O)N3c4ccccc4CC3C)sc2c1 (stereo not drawn)	-2%	35%	.	-21%[59 µM]	.	-17%
c1cc(Nc2ncnc3sc4c(c23)CCC4)ccn1	-16%	13%	-2	-22%	3	-1%
SMILES	JMJD2A Tudor	HP1b binding inh	Six1-Eya2 inh	G9a inh	CtBP-E1A inh	BAZ2B inh
CC(C)C(=O)NC(=S)Nc1sc2c(c1C(N)=O)CCCC2	?	?	-6	4µM*	-4	-27%
Cc1ccc(-n2c(=O)c3c4c(sc3n(CC(=O)C(C)(C)C)c2=O)CCCCC4)cc1C	-28%	-1%	.	-15%[59 µM]	.	-15%
COc1ccccc1CNS(=O)(=O)c1c(C(=O)N2CCC(C)CC2)c(C)n(C)c1C	-27%	14%	.	8%[59 µM]	.	-15%
COc1ccccc1C1=NN(C2=NN=C(N)Cc3ncnn32)C(O)(C(F)(F)F)C1 (stereo not drawn)	-15%	36%	?	20%	-65*	15%
CC(/C=C/c1ccco1)=N\NC(=O)COc1ccc(C)c(C)c1	-33%	15%	-5	40µM*	4	?
O=C(Cc1ccc2c(c1)OCCO2)c1c(O)cc(O)cc1O	?	8%	-4	-9%[59 µM]	11	11%
CC(=O)N(C)c1ccc(C=C2C=Cc3ccccc32)cc1	79µM*	?	-19	.	-1	.
Cc1ccc2c(c1)N(C(=O)N1CCC(C(=O)NCc3ccco3)CC1)CC(C)O2 (stereo not drawn)	-8%	48%	.	-16%[59 µM]	.	-18%
Cc1nc2c3ccccc3nc(NNC(=O)CCC(=O)N3CCC(C)CC3)n2n1	-21%	5%[57 µM]	-17	79µM*	.	-21%
O=C(Nc1ccccn1)c1ccc2c(c1)OCCO2	-3%	17%	13	16%[59 µM]	-2	-8%
OCCNc1nc(Nc2ccc(Br)cc2)nc2ccccc12	-23%	29%	-1	50µM*	-7	-17%
CCOC(=O)C1CCN(C(=O)/C(=C/c2ccccc2)NC(=O)c2ccccc2)CC1	-6%	29%	12	8%	.	-7%
COc1ccc(-c2nc3cnc(N(C)C)nc3n(C)c2=O)cc1	.	.	.	-1%[0.501 µM]	.	.
O=c1[nH]cc(S(=O)(=O)Nc2ccc3c(c2)OCO3)c(=O)[nH]1	-27%	29%	10	50µM*	13	-9%
COc1cccc(-c2sc3ccccc3c2-c2ccc(OCCN(C)C)cc2)c1	45µM*	?	-26	.	?	.
CSc1ccccc1NC(=O)CN(C)C(=O)COc1cccc2cccnc12	22µM*	0%	-85*	.	-85*	.
O=C(c1ccc2ccccc2c1)N1CCN(c2ccccn2)CC1	-19%	8%	0	6%	-8	-25%
Nc1ccc(C(=O)N/N=C/c2cn(Cc3ccccc3F)c3ccccc23)cc1	89µM*	9%	-9	.	-10	35µM*

Bioassay records (PubChem BioAssay)
